# PubChem BioAssay (EPA / NIEHS)
# Inconclusive results are not listed. Activity calls are given as the source filed them. Rule for the calls, unless noted: active = hit-call score of the fitted dose curve at least 0.9, where 1 is the maximum; inactive = score below 0.9.
# Assays:
# [1] = target: Paired box protein Pax-6 (Homo sapiens) (UniProt P26367); assay: ATG_Pax6_CIS: Attagene CIS-FACTORIAL HepG2 Assay for human Paired Box 6 (PAX6) (AID 2282956); settings: HepG2 CIS-FACTORIAL PAX6 reporter transcription, RNA readout; actives raise or lower the signal
# Sequence of Paired box protein Pax-6 (Homo sapiens) (P26367 whole entry, looked up): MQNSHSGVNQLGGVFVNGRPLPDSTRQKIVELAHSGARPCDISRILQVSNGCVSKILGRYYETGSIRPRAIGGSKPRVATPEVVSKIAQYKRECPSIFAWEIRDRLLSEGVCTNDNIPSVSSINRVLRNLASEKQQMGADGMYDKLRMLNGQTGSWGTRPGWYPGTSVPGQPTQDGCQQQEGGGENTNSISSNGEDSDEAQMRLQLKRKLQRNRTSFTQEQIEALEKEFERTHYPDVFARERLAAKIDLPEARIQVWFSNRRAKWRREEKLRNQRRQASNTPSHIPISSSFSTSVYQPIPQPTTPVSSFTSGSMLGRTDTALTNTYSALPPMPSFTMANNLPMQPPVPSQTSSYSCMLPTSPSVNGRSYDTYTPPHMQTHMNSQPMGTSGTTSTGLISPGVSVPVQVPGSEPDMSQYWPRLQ
# How it was run: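 HepG2 cells transiently transfected with cis-promoter-driven multiplexed reporter units sensing endogenous transcription factor activity; 24 h chemical exposure. Reporter mRNA quantified by RT-PCR, 6-FAM labelling, HpaI digestion and capillary electrophoresis; bidirectional fit versus DMSO baseline.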
# [2] = ATG_PXRE_CIS: Attagene CIS-FACTORIAL HepG2 Assay for human Pregnane X Receptor Element (PXRE) (AID 2282957); settings: HepG2 Attagene CIS-FACTORIAL PXRE reporter, mRNA; actives raise or lower the signal
# How it was run: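 HepG2 cells transiently transfected with cis-regulated multiple reporter transcription units; endogenous factor activity measured as reporter mRNA 24 h after dosing. RT-PCR, fluorescent primer extension, HpaI digestion, capillary electrophoresis; bidirectional fit versus DMSO baseline.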
# [3] = ATG_RORE_CIS: Attagene CIS-FACTORIAL HepG2 Assay for human RAR-related Orphan Receptor Element (RORE) (AID 2282959); settings: HepG2 Attagene cis-factorial RORE reporter, mRNA; actives raise or lower the signal
# How it was run: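 A 24-hour exposure of transfected HepG2 hepatoma cells precedes RNA isolation and reporter RT-PCR. Labeled products are digested with HpaI and resolved by capillary electrophoresis, with gain or loss of signal scored relative to DMSO.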
# [4] = ATG_Sox_CIS: Attagene CIS-FACTORIAL HepG2 Assay for human SRY-box transcription factor (SOX) (AID 2282960); settings: HepG2 Attagene cis-factorial SOX reporter, mRNA; actives raise or lower the signal
# How it was run: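 HepG2, cis reporter units, 24 h exposure. Reporter mRNA: RT-PCR → FAM labelling → HpaI → CE fluorescence. Bidirectional fit vs DMSO.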
# [5] = target: Transcription factor Sp1 (Homo sapiens) (UniProt P08047); assay: ATG_Sp1_CIS: Attagene CIS-FACTORIAL HepG2 Assay for human Specificity Protein 1 (Sp1) (AID 2282961); settings: HepG2 Sp1 cis-reporter transcription, actives raise or lower the signal
# Sequence of Transcription factor Sp1 (Homo sapiens) (P08047 whole entry, looked up, the tested form may be a part): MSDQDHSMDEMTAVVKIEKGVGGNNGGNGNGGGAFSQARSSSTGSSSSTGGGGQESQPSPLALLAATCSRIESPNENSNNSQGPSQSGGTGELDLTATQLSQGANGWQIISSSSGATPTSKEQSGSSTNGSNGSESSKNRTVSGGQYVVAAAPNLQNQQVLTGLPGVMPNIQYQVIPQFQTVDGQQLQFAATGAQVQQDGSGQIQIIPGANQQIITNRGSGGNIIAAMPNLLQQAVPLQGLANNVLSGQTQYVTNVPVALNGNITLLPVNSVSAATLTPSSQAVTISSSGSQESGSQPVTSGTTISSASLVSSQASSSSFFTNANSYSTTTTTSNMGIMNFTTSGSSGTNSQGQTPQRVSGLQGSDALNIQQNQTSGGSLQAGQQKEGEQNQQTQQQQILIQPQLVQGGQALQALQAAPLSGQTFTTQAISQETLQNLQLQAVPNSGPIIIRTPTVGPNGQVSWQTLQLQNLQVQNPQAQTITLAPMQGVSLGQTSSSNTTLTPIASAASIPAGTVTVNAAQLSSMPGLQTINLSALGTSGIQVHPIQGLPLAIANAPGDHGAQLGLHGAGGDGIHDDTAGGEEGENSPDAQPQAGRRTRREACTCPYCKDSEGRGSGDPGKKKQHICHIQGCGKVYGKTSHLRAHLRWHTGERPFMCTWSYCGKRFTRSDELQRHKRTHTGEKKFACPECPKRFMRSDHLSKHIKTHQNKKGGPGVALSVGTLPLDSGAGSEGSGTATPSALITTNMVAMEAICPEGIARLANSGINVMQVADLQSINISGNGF
# How it was run: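 Liver-derived HepG2 cells, cis-element reporter library, 24 h treatment; RNA isolated, cDNA amplified with reporter-specific primers, FAM-labeled fragments sized on capillary analyzer. DMSO baseline, bidirectional curve fit.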
# [6] = ATG_SREBP_CIS: Attagene CIS-FACTORIAL HepG2 Assay for human Sterol Regulatory Element Binding (SREBP) (AID 2282962); settings: HepG2 Attagene cis-factorial SREBP reporter, mRNA; actives raise or lower the signal
# How it was run: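 HepG2 cells transiently transfected with multiplexed cis-promoter reporter units sensing endogenous transcription factors; reporter mRNA measured 24 h after dosing by RT-PCR, 6-FAM labeling, HpaI digestion and capillary electrophoresis. Bidirectional fit versus DMSO.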
# [7] = target: Signal transducer and activator of transcription 3 (Homo sapiens) (UniProt P40763); assay: ATG_STAT3_CIS: Attagene CIS-FACTORIAL HepG2 Assay for human Signal Transducer and Activator of Transcription 3 (STAT3) (AID 2282963); settings: HepG2, Attagene cis-factorial STAT3 reporter transcription; actives raise or lower the signal
# Sequence of Signal transducer and activator of transcription 3 (Homo sapiens) (P40763 whole entry, looked up): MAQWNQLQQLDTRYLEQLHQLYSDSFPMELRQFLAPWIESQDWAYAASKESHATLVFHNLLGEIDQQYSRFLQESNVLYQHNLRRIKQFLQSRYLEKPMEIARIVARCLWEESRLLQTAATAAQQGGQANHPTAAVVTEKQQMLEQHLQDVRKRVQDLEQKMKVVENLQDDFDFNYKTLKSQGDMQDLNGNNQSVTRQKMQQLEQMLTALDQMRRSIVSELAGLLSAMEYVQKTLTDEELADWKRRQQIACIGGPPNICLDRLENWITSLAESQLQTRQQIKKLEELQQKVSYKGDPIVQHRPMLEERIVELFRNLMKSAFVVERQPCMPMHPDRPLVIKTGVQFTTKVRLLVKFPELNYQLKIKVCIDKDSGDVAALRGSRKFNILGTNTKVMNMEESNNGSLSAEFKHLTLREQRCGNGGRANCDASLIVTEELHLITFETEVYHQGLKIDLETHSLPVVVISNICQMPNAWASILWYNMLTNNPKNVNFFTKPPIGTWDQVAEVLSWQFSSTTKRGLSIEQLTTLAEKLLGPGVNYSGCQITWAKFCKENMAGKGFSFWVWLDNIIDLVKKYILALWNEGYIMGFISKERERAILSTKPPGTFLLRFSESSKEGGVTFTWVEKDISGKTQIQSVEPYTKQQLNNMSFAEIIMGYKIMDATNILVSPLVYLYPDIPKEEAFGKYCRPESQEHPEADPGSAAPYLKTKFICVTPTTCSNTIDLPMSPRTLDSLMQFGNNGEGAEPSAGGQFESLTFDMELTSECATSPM
# How it was run: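 HepG2 cells transiently transfected with cis-element-driven multiple reporter transcription units; after 24 h chemical exposure, reporter mRNA measured by RT-PCR, 6-FAM primer-extension labelling, HpaI digestion and capillary electrophoresis. Bidirectional fitting versus DMSO baseline.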
# [8] = ATG_TA_CIS: Attagene CIS-FACTORIAL HepG2 Assay for human TA Basal Promoter (AID 2282964); settings: HepG2 Attagene CIS-factorial TA basal promoter reporter; actives raise or lower the signal
# How it was run: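 Background internal-marker endpoint from a 52-component HepG2 cis-reporter panel. Cells treated 24 h; reporter transcripts quantified via RT-PCR and CE fluorescence against DMSO baseline.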
# [9] = ATG_TAL_CIS: Attagene CIS-FACTORIAL HepG2 Assay for human TAL Basal Promoter (AID 2282966); settings: HepG2 Attagene cis-factorial TAL promoter reporter; actives raise or lower the signal;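 note: background control endpoint measuring basal TAL promoter reporter mRNA not a specific factor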
# How it was run: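 HepG2 cells were transiently transfected with promoter-driven multiplexed reporter units and dosed for 24 h. Reporter mRNA was measured by RT-PCR with capillary electrophoresis fluorescence; bidirectional fits used DMSO as baseline, serving as a background control.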
# [10] = ATG_TGFb_CIS: Attagene CIS-FACTORIAL HepG2 Assay for human Transforming Growth Factor (TGF) (AID 2282967); settings: HepG2 Attagene CIS TGFb reporter, mRNA transcription; actives raise or lower the signal
# How it was run: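 Liver HepG2 line, cis-factorial reporter panel, 24 h dosing. Quantitation: RT-PCR products labeled with 6-FAM, cut with HpaI, resolved by capillary electrophoresis; DMSO-referenced bidirectional analysis.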
# [11] = ATG_VDRE_CIS: Attagene CIS-FACTORIAL HepG2 Assay for human Vitamin D Receptor Element (VDRE) (AID 2282968); settings: HepG2 VDRE cis-reporter transcription, actives raise or lower the signal
# How it was run: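 HepG2 cells transiently transfected with cis-element reporter units, dosed 24 h; reporter mRNA measured by RT-PCR, 6-FAM labeling, HpaI digestion and capillary electrophoresis. Activity fitted bidirectionally against DMSO baseline.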
# [12] = target: X-box-binding protein 1 (Homo sapiens) (UniProt P17861); assay: ATG_Xbp1_CIS: Attagene CIS-FACTORIAL HepG2 Assay for human X-box Binding Protein 1 (XBP1) (AID 2282972); settings: HepG2 XBP1 cis-element reporter, Attagene multiplex; actives raise or lower the signal
# Sequence of X-box-binding protein 1 (Homo sapiens) (P17861 whole entry, looked up): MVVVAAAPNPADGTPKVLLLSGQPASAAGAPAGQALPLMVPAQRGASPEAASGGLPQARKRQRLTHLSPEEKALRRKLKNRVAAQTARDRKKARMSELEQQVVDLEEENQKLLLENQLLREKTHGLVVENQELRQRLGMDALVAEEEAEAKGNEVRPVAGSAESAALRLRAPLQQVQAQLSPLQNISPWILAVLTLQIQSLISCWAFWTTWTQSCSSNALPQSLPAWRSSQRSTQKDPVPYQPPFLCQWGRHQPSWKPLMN
# How it was run: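 HepG2 cells transiently transfected with multiple cis-element reporter units report endogenous TF activity; 24 h exposure, then reporter mRNA measured by RT-PCR, 6-FAM labelling, HpaI digestion and capillary electrophoresis. Bidirectional fitting versus DMSO.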
# [13] = target: Glucocorticoid receptor (Homo sapiens) (UniProt P04150); assay: ATG_GR_TRANS: Attagene TRANS-FACTORIAL HepG2 Assay for human Glucocorticoid Receptor (GR) (AID 2282978; active = hit-call score of the fitted dose curve at least 0.9, where 1 is the maximum;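 note: activators score as hits since higher reporter transcript over DMSO is fitted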); settings: HepG2 Attagene TRANS GR reporter, mRNA transcription
# Sequence of Glucocorticoid receptor (Homo sapiens) (P04150 whole entry, looked up): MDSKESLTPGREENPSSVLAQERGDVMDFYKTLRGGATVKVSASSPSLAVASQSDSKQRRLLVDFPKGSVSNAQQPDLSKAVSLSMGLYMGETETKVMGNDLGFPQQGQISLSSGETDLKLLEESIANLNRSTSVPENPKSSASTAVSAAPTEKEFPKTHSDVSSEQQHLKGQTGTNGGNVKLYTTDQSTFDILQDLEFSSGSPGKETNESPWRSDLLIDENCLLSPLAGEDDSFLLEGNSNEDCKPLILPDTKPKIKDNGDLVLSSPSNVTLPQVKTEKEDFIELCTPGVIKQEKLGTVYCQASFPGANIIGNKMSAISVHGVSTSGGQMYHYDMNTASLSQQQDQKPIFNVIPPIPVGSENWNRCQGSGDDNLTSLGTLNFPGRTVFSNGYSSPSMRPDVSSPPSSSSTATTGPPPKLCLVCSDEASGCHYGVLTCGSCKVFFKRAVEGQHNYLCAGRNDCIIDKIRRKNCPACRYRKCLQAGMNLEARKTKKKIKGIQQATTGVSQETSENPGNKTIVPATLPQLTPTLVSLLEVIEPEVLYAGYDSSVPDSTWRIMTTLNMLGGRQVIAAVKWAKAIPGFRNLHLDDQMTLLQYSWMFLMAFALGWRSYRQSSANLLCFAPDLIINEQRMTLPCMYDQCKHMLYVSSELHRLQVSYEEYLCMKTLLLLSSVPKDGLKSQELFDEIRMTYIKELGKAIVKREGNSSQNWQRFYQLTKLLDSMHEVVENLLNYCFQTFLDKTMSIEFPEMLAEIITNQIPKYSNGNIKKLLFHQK
# How it was run: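 After 24 h incubation with test chemical, transfected HepG2 cells were lysed for RNA; reporter cDNA was amplified, FAM-labelled, HpaI-digested and sized on a capillary analyser. Signal gain relative to DMSO was scored.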
# [14] = ATG_TCF_b_cat_CIS: Attagene CIS-FACTORIAL HepG2 Assay for human T-Cell-Factor with beta-catenin (TCF/b-cat) (AID 2282965); settings: HepG2 TCF/beta-catenin cis-reporter transcription, actives raise or lower the signal
# How it was run: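 In this cis-format system, transfected HepG2 cells report endogenous transcription factor activity. Readout after 24 h exposure is reporter transcript abundance from RT-PCR and capillary electrophoresis, analysed for gain or loss of signal versus DMSO.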
# [15] = target: Nuclear receptor subfamily 1 group I member 3 (Homo sapiens) (UniProt Q14994); assay: ATG_CAR_TRANS: Attagene TRANS-FACTORIAL HepG2 Assay for human Constitutive Androstane Receptor (CAR) (AID 2282969; active = hit-call score of the fitted dose curve at least 0.9, where 1 is the maximum;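 note: activators raise reporter mRNA above DMSO so AC50 marks induction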); settings: HepG2 Attagene TRANS-FACTORIAL CAR reporter
# Sequence of Nuclear receptor subfamily 1 group I member 3 (Homo sapiens) (Q14994 whole entry, looked up, the tested form may be a part): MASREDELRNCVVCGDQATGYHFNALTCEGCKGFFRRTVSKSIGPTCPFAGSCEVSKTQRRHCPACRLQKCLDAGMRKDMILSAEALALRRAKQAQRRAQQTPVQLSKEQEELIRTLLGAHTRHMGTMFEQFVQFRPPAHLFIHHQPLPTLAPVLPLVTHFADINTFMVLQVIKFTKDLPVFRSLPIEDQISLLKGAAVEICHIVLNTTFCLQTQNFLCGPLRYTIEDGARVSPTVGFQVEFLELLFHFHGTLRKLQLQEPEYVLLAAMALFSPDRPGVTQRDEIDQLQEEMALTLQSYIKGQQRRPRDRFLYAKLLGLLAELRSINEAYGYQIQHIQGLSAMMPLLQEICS
# How it was run: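 HepG2 cells transiently transfected with multiplexed GAL4-UAS reporter units expressing chimeric NR-Gal4 proteins; compound exposure 24 h. Reporter mRNA measured by RT-PCR, 6-FAM labelling, HpaI digestion and capillary electrophoresis; gain-of-signal fitted against DMSO baseline.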
# [16] = ATG_M_19_TRANS: Attagene TRANS-FACTORIAL HepG2 Assay for M19 Transcription Factor (Internal Marker) (AID 2282974; active = hit-call score of the fitted dose curve at least 0.9, where 1 is the maximum); settings: HepG2 Attagene TRANS-FACTORIAL M19 internal marker reporter
# How it was run: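 Transfected HepG2 (GAL4-UAS MRTUs), 24 h compound, TriZol RNA, DNase-treated RT, reporter PCR, FAM label, HpaI digest, CE fluorescence; gain vs DMSO.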
# [17] = target: Bile acid receptor (Homo sapiens) (UniProt Q96RI1); assay: ATG_FXR_TRANS: Attagene TRANS-FACTORIAL HepG2 Assay for Farnesoid X Receptor (FXR) (AID 2282979; active = hit-call score of the fitted dose curve at least 0.9, where 1 is the maximum;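 note: hits raise reporter mRNA above DMSO so AC50 marks FXR activation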); settings: HepG2 Attagene TRANS FXR-GAL4 reporter transcription
# Sequence of Bile acid receptor (Homo sapiens) (Q96RI1 whole entry, looked up, the tested form may be a part): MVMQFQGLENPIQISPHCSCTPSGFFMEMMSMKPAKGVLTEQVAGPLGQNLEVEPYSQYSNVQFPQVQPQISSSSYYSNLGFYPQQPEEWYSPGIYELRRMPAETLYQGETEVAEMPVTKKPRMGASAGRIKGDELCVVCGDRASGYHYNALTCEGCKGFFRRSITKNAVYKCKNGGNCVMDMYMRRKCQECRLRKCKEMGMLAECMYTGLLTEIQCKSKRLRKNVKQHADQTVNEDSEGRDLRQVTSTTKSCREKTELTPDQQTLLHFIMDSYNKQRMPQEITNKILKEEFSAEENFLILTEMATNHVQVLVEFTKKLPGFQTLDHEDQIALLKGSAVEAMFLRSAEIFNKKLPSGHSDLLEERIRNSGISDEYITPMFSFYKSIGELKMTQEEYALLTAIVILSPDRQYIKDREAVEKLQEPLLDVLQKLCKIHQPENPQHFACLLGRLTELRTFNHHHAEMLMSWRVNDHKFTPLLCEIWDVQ
# How it was run: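 HepG2 cells transiently transfected with reporter constructs in which a chimeric FXR-GAL4 protein drives a GAL4-UAS reporter; 24 h compound exposure. Reporter mRNA measured by RT-PCR, FAM labelling, HpaI digestion and capillary electrophoresis; gain-of-signal versus DMSO.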
# [18] = ATG_PPRE_CIS: Attagene CIS-FACTORIAL HepG2 Assay for human Peroxisome Proliferator-activated Response Element (PPRE) (AID 2282958); settings: HepG2 PPRE cis-element reporter, Attagene transcription factor profiling; actives raise or lower the signal
# How it was run: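 PPRE activity in HepG2: transient cis-reporter transfection, 24 h compound incubation, reporter mRNA by RT-PCR and CE fluorescence; gain/loss fitted against DMSO.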
# [19] = target: Estrogen-related receptor gamma (Homo sapiens) (UniProt P62508); assay: ATG_ERRg_TRANS: Attagene TRANS-FACTORIAL HepG2 Assay for human Estrogen-Related Receptor gamma (ERRg) (AID 2282977; active = hit-call score of the fitted dose curve at least 0.9, where 1 is the maximum;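 note: hits increase reporter signal over DMSO so potencies reflect activators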); settings: HepG2 Attagene TRANS reporter, ERRg transactivation
# Sequence of Estrogen-related receptor gamma (Homo sapiens) (P62508 whole entry, looked up, the tested form may be a part): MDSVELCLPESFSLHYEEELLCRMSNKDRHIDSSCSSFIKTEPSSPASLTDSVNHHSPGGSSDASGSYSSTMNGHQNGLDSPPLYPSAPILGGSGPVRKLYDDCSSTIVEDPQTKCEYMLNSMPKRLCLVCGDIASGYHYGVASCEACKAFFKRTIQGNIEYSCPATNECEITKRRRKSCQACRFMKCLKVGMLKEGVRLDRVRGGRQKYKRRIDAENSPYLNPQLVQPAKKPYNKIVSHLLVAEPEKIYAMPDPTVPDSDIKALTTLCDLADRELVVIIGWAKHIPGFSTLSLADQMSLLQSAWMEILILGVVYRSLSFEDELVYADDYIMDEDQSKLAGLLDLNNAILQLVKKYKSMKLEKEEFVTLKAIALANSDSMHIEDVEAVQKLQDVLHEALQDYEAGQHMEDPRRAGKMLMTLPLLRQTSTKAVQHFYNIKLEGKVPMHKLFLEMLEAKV
# How it was run: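 Transient HepG2 transfectants, 24 h compound exposure, GAL4-UAS reporter mRNA by RT-PCR/6-FAM labelling/capillary electrophoresis; positive direction vs DMSO.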
compound,measurement,setting,value
CCOCCO,outcome,[1],inactive
same,outcome,[2],inactive
same,outcome,[3],inactive
same,outcome,[4],inactive
same,outcome,[5],inactive
same,outcome,[6],inactive
same,outcome,[7],inactive
same,outcome,[8],inactive
same,outcome,[9],inactive
same,outcome,[10],inactive
same,outcome,[11],inactive
same,outcome,[12],inactive
same,outcome,[13],inactive
CCOC(=O)CC(CC(=O)OCC)(OC(C)=O)C(=O)OCC,outcome,[1],inactive
same,AC50,[2],27.3 µM (active)
same,outcome,[4],inactive
same,outcome,[5],inactive
same,outcome,[6],inactive
same,outcome,[7],inactive
same,outcome,[8],inactive
same,outcome,[14],inactive
same,outcome,[9],inactive
same,outcome,[10],inactive
same,outcome,[11],inactive
same,outcome,[15],inactive
same,outcome,[12],inactive
same,outcome,[16],inactive
CN(C)c1ccc(N=NS(=O)(=O)O)cc1,outcome,[1],inactive
same,outcome,[2],inactive
same,AC50,[3],38.6 µM (active)
same,outcome,[4],inactive
same,outcome,[5],inactive
same,outcome,[6],inactive
same,outcome,[7],inactive
same,outcome,[8],inactive
same,outcome,[9],inactive
same,outcome,[10],inactive
same,outcome,[11],inactive
same,outcome,[15],inactive
same,outcome,[12],inactive
same,outcome,[13],inactive
COCCOCCOCCOC,outcome,[1],inactive
same,outcome,[2],inactive
same,outcome,[4],inactive
same,outcome,[5],inactive
same,outcome,[6],inactive
same,outcome,[7],inactive
same,outcome,[8],inactive
same,outcome,[9],inactive
same,outcome,[10],inactive
same,outcome,[11],inactive
same,outcome,[12],inactive
same,outcome,[16],inactive
same,outcome,[13],inactive
CC(=O)OC[C@H]1O[C@@](COC(C)=O)(O[C@H]2O[C@H](COC(C)=O)[C@@H](OC(C)=O)[C@H](OC(C)=O)[C@H]2OC(C)=O)[C@@H](OC(C)=O)[C@@H]1OC(C)=O,outcome,[1],inactive
same,AC50,[2],20.1 µM (active)
same,outcome,[3],inactive
same,outcome,[4],inactive
same,outcome,[5],inactive
same,outcome,[6],inactive
same,outcome,[7],inactive
same,outcome,[8],inactive
same,outcome,[14],inactive
same,outcome,[9],inactive
same,outcome,[10],inactive
same,outcome,[11],inactive
same,outcome,[12],inactive
CCOCCOCCOCCO,outcome,[1],inactive
same,outcome,[2],inactive
same,outcome,[4],inactive
same,outcome,[5],inactive
same,outcome,[6],inactive
same,outcome,[7],inactive
same,outcome,[8],inactive
same,outcome,[14],inactive
same,outcome,[9],inactive
same,outcome,[10],inactive
same,outcome,[11],inactive
same,outcome,[12],inactive
same,outcome,[16],inactive
CC(C)=CCC/C(C)=C\CO,outcome,[1],inactive
same,AC50,[2],7.34 µM (active)
same,outcome,[3],inactive
same,outcome,[4],inactive
same,outcome,[5],inactive
same,outcome,[6],inactive
same,outcome,[7],inactive
same,outcome,[8],inactive
same,outcome,[14],inactive
same,outcome,[9],inactive
same,outcome,[10],inactive
same,outcome,[11],inactive
same,outcome,[12],inactive
same,outcome,[16],inactive
same,outcome,[13],inactive
same,outcome,[17],inactive
CCN(C(=O)c1cc(C)cc(OC[C@H](C)Nc2ccncc2)c1)C(C)C,outcome,[1],inactive
same,AC50,[2],4.97 µM (active)
same,outcome,[4],inactive
same,outcome,[5],inactive
same,AC50,[6],18.2 µM (active)
same,outcome,[7],inactive
same,outcome,[8],inactive
same,outcome,[9],inactive
same,outcome,[10],inactive
same,outcome,[15],inactive
same,outcome,[12],inactive
CC(C)=CCCC(C)CCO (stereo not drawn),outcome,[1],inactive
same,AC50,[2],26.6 µM (active)
same,outcome,[18],inactive
same,outcome,[4],inactive
same,outcome,[5],inactive
same,outcome,[6],inactive
same,outcome,[7],inactive
same,outcome,[8],inactive
same,outcome,[9],inactive
same,outcome,[10],inactive
same,outcome,[12],inactive
same,outcome,[16],inactive
Nc1ccc(Nc2ccccc2)cc1,outcome,[1],inactive
same,outcome,[2],inactive
same,outcome,[4],inactive
same,outcome,[5],inactive
same,outcome,[6],inactive
same,outcome,[7],inactive
same,outcome,[8],inactive
same,outcome,[9],inactive
same,outcome,[10],inactive
same,outcome,[12],inactive
same,outcome,[16],inactive
Cn1c(=O)c2c(ncn2C)n(C)c1=O,outcome,[1],inactive
same,outcome,[2],inactive
same,outcome,[3],inactive
same,outcome,[4],inactive
same,outcome,[5],inactive
same,outcome,[6],inactive
same,outcome,[7],inactive
same,outcome,[8],inactive
same,outcome,[9],inactive
same,outcome,[10],inactive
same,outcome,[15],inactive
same,outcome,[12],inactive
same,outcome,[16],inactive
same,outcome,[19],inactive
O=C(O)CC(O)C(=O)O (stereo not drawn),outcome,[1],inactive
same,outcome,[2],inactive
same,outcome,[3],inactive
same,outcome,[4],inactive
same,outcome,[5],inactive
same,outcome,[6],inactive
same,outcome,[7],inactive
same,outcome,[8],inactive
same,outcome,[14],inactive
same,outcome,[9],inactive
same,outcome,[10],inactive
same,outcome,[11],inactive
same,outcome,[15],inactive
same,outcome,[12],inactive
